# Laboratory results reported in PubChem BioAssay (Tox21).
# Several values for one entry are separate records, joined by “and”; a condition that tells them apart may be missing. Equal values may be shown once. Inconclusive results are not listed. Where a call stands in place of a potency, no number is given. More than one record can exist for a structure, and the calls need not agree. Activity calls are given as the source filed them. Unless noted, calls follow the shape of the dose curve; as a rule, active = well fitted curve in the direction sought with a large enough effect in the repeat runs; inconclusive = weak or mixed curves; inactive = no such curve, though single readings can be large; an effect the other way counts as inactive or inconclusive.
# Experiments:
# [1] = qHTS assay to test for compound auto fluorescence at 535 nm (green) in HEK293 cells (AID 720680)
# [2] = qHTS assay to test for compound auto fluorescence at 460 nm (blue) in HEK293 cell free culture (AID 720681)
# Outline: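 Test compounds were pinned into cell-free culture medium (DMEM with 10% FBS) and fluorescence was read directly at Ex/Em 405/460 nm. Signals were expressed as fluorescence equivalents of triamterene, with DMSO vehicle as control.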
# [3] = qHTS assay to test for compound auto fluorescence at 590 nm (red) in HEK293 cell free culture (AID 720683)
# Outline: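 Tox21 10K library compounds were pinned into cell-free DMEM with 10% FBS and fluorescence was read at excitation 540 nm. Activity is expressed as Rose Bengal sodium equivalency.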
# [4] = qHTS assay to test for compound auto fluorescence at 590 nm (red) in HepG2 cell free culture (AID 720684)
# Outline: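 Measured in medium alone (MEM containing 10% FBS) following pintool addition of compound; emission at 590 nm with 540 nm excitation, referenced to Rose Bengal sodium.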
# [5] = qHTS assay to test for compound auto fluorescence at 460 nm (blue) in HepG2 cell free culture (AID 720685)
# Outline: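 Compound (23 nL) or DMSO pinned into cell-free MEM with 10% FBS; blue fluorescence read at 405/460 nm excitation/emission, expressed as auto-fluorescence equivalency to triamterene.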
# [6] = qHTS assay to test for compound auto fluorescence at 535 nm (green) in HepG2 cell free culture (AID 720686)
# [7] = qHTS assay for identifying genotoxic compounds that show differential cytotoxicity against isogenic chicken DT40 cell lines with known DNA damage response pathways - Rev3 mutant cell line (AID 743014); also: nearly all actives have a fitted effect of over 55% in size; also: potency is read from the fitted curve at half-maximal effect
# [8] = qHTS assay to identify small molecule antagonists of the androgen receptor (AR) signaling pathway using the MDA cell line - cell viability counter screen (AID 743041; also: nearly all actives have a fitted effect of over 45% in size)
# Outline: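 Viability counter screen run alongside the AR antagonist reporter: cells seeded 5 h before compound, R1881 added, 16 h incubation at 37C without CO2, fluorescent CellTiter-Fluor signal quantified.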
# [9] = target: Androgen receptor (Homo sapiens) (UniProt P10275); assay: qHTS assay to identify small molecule antagonists of the androgen receptor (AR) signaling pathway using the MDA cell line (AID 743042; also: nearly all actives have a fitted effect of over 55% in size)
# Androgen receptor (Homo sapiens), sequence (P10275 whole entry, looked up): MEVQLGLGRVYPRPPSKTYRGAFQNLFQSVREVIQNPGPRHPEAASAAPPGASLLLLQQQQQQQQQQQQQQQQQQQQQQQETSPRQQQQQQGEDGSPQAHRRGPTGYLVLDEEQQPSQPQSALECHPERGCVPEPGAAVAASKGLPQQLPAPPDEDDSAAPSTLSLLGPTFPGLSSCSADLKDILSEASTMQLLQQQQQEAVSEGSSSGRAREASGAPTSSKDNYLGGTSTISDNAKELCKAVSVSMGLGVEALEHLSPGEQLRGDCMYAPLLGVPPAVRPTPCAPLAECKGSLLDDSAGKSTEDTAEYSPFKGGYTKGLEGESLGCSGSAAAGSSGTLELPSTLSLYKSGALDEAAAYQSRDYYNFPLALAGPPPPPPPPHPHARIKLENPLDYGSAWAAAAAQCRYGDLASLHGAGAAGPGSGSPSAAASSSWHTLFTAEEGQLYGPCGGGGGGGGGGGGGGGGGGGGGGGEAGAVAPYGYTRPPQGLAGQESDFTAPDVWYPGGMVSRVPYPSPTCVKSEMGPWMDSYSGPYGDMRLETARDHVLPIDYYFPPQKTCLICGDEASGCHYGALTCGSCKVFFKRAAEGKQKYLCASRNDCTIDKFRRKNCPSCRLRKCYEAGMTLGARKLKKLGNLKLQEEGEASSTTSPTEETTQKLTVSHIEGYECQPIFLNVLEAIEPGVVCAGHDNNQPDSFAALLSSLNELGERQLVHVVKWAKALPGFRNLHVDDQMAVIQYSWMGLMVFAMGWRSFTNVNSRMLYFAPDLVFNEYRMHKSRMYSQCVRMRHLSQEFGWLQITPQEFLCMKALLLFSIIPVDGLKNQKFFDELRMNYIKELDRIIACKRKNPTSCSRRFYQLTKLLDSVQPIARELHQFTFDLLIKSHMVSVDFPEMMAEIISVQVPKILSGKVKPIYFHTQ
# Outline: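 MDA-kb2 cells (human breast carcinoma, stably carrying an MMTV-luciferase reporter responsive to AR and GR) were plated at 3,000 cells/well and preincubated 5 hr at 37C, then given compound plus R1881 agonist for 16 h. ONE-Glo luminescence was read.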
# [10] = target: Glucocorticoid receptor (Homo sapiens) (UniProt P04150); assay: qHTS assay to identify small molecule agonists of the glucocorticoid receptor (GR) signaling pathway (AID 720691; active = well fitted activation curve with a large enough effect in the signal ratio in the repeat runs, not every such curve was filed as active; the % refers to the signal ratio)
# Glucocorticoid receptor (Homo sapiens), sequence (P04150 whole entry, looked up): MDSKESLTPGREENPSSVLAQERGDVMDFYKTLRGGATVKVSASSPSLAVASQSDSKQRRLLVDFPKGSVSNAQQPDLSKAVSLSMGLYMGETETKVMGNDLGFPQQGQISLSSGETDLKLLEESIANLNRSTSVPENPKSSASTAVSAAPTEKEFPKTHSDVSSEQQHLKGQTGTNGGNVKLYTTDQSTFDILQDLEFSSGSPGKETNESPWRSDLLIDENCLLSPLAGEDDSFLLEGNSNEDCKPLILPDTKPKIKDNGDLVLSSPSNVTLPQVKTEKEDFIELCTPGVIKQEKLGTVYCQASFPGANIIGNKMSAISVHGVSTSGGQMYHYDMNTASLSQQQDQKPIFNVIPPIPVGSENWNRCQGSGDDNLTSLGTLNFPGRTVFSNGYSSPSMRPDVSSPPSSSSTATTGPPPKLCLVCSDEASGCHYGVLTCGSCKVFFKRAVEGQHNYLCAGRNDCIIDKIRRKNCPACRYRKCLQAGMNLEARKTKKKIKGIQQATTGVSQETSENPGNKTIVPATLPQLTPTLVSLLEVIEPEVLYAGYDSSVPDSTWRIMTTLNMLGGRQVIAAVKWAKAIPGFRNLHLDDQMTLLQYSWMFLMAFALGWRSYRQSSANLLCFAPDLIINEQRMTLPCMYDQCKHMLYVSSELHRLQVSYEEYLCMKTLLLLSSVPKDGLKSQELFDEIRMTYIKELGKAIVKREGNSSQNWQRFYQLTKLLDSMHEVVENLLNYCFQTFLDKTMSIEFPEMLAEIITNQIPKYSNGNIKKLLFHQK
# Outline: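 Beta-lactamase reporter activity, read as fluorescence intensity, was measured in GR-bla HeLa cells exposed to compounds for 18 h at 37 C and then loaded with LiveBLAzer B/G FRET substrate for 2 h at room temperature.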
# [11] = qHTS assay to identify small molecule antagonists of the glucocorticoid receptor (GR) signaling pathway - cell viability counter screen (AID 720693); also: nearly all actives have a fitted effect of over 55% in size; also: potency is read from the fitted curve at half-maximal effect
# [12] = qHTS assay for identifying genotoxic compounds that show differential cytotoxicity against isogenic chicken DT40 cell lines with known DNA damage response pathways - wild type cell line (AID 743012); also: nearly all actives have a fitted effect of over 60% in size; also: potency is read from the fitted curve at half-maximal effect
# Outline: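 Quantitative HTS on parental DT40 cells: 40 h compound treatment at 37 C/5% CO2, with viability then determined by CellTiter-Glo luminescence. Values serve as the DNA repair-proficient reference for differential cytotoxicity.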
# [13] = qHTS assay for identifying genotoxic compounds that show differential cytotoxicity against isogenic chicken DT40 cell lines with known DNA damage response pathways - Rad54/Ku70 mutant cell line (AID 743015); also: nearly all actives have a fitted effect of over 60% in size; also: potency is read from the fitted curve at half-maximal effect
# [14] = qHTS assay to identify small molecule antagonists of the androgen receptor (AR) signaling pathway - cell viability counter screen (AID 743033; also: nearly all actives have a fitted effect of over 45% in size; also: potency is read from the fitted curve at half-maximal effect)
# [15] = target: Androgen receptor (Homo sapiens) (UniProt P10275); assay: qHTS assay to identify small molecule agonists of the androgen receptor (AR) signaling pathway using the MDA cell line (AID 743040; also: nearly all actives have a fitted effect of over 20% in size)
# Outline: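 Luminescence from ONE-Glo, read after 30 min at room temperature, reflects MMTV-driven luciferase in MDA-kb2 cells (AR- and GR-responsive). Treatment lasted 16 h at 37C, 0% CO2.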
# [16] = qHTS assay to test for compound auto fluorescence at 535 nm (green) in HEK293 cell free culture (AID 720682)
# Outline: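 Intrinsic compound fluorescence is measured in culture medium containing 10% FBS, with excitation at 485 nm and detection at 535 nm, referenced to fluorescein.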
# [17] = qHTS assay to test for compound auto fluorescence at 460 nm (blue) in HepG2 cells (AID 720687)
# Outline: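 Cells (2,000/well in MEM with 10% FBS) attached overnight at 37 C, then were exposed to compound or DMSO for 1 hr at 37 C, 5% CO2. Fluorescence read at Ex/Em 405/460 nm, expressed as triamterene-equivalent signal.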
# [18] = target: Glucocorticoid receptor (Homo sapiens) (UniProt P04150); assay: qHTS assay to identify small molecule antagonists of the glucocorticoid receptor (GR) signaling pathway (AID 720692; active = well fitted inhibition curve with a large enough effect in the signal ratio in the repeat runs, not every such curve was filed as active; the % refers to the signal ratio; also: potency is read from the fitted curve at half-maximal effect)
# Outline: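 Fluorescence from cleaved LiveBLAzer B/G FRET substrate reports GRE-driven beta-lactamase in HeLa cells; compounds are tested against 5 nM dexamethasone (final) over 18 h at 37 C, substrate incubation 2 h at room temperature.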
# [19] = target: Androgen receptor (Homo sapiens) (UniProt P10275); assay: qHTS assay to identify small molecule antagonists of the androgen receptor (AR) signaling pathway (AID 743035; active = well fitted inhibition curve with a large enough effect in the signal ratio in the repeat runs, not every such curve was filed as active; the % refers to the signal ratio)
# Outline: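 Cell line: GeneBLAzer AR-UAS-bla GripTite (HEK293). Stimulus: R1881 added after compound. Exposure: 16 h, 37C, 5% CO2. Readout: LiveBLAzer B/G FRET fluorescence after 2 h at room temperature.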
# [20] = target: Androgen receptor (Homo sapiens) (UniProt P10275); assay: qHTS assay to identify small molecule agonists of the androgen receptor (AR) signaling pathway (AID 743036; active = well fitted activation curve with a large enough effect in the signal ratio in the repeat runs, with a control signal flat, not every such curve was filed as active; the % refers to the signal ratio)
# Outline: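 Agonist activity was scored by beta-lactamase reporter fluorescence in stably transfected HEK293 cells exposed to compounds for 16 h at 37C and 5% CO2. Substrate loading took 2 h at room temperature.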
Structure (SMILES),outcome [1],Potency [2],outcome [3],outcome [4],Potency [5],outcome [6],Potency [7],Potency [8],Potency [9],Potency [10],Potency [11],Potency [12],Potency [13],Potency [14],outcome [15],outcome [16],Potency [17],Potency [18],Potency [19],outcome [20]
O=C(CCc1ccc(O)cc1)c1c(O)cc(O)cc1O,inactive,inactive,inactive,inactive,inactive,inactive,62.5 µM (active),inactive,inactive,–,–,–,–,–,–,–,–,–,–,–
O=C1c2ccccc2C(=O)c2c(O)c(O)cc(O)c21,inactive,inactive,–,inactive,inactive,inactive,–,–,inactive,inactive,inactive,inactive,48.6 µM (active),inactive,inactive,–,–,–,–,–
Cc1cc(C)cc(N)c1,inactive,–,inactive,inactive,inactive,inactive,inactive,inactive,inactive,inactive,inactive,inactive,inactive,inactive,inactive,inactive,inactive,inactive,inactive,inactive
COC(=O)CCS,inactive,inactive,inactive,inactive,–,inactive,inactive,–,–,inactive,inactive,inactive,–,inactive,–,–,–,inactive,–,–
CCC1CO1 (stereo not given),inactive,inactive,inactive,inactive,–,inactive,inactive,inactive,–,inactive,inactive,inactive,inactive,inactive,–,–,inactive,inactive,–,–
CCCCC(CC)CN (stereo not given),inactive,inactive,inactive,inactive,inactive,inactive,62.3 µM (active),inactive,inactive,inactive,–,55.5 µM (active),55.5 µM (active),44.5 µM (active),inactive,–,inactive,–,–,inactive
C=C(C)CCCC(C)CCO (stereo not given),inactive,–,inactive,inactive,–,inactive,–,inactive,–,–,inactive,–,54.5 µM (active),inactive,–,inactive,inactive,–,–,–
CC1=C(CC=O)C(C)(C)CCC1,inactive,–,inactive,inactive,inactive,inactive,–,inactive,–,–,inactive,54.5 µM (active),24.3 µM (active),inactive,–,inactive,inactive,–,–,–
Oc1c(I)cc(I)c2cccnc12,inactive,–,inactive,inactive,inactive,inactive,–,–,–,–,inactive,–,–,inactive,–,inactive,–,–,–,–
CC(=O)Nc1cc(S(=O)(=O)O)cc2cc(S(=O)(=O)O)c(N=Nc3ccccc3)c(O)c12,inactive,–,inactive,inactive,inactive,inactive,–,inactive,–,–,inactive,inactive,inactive,inactive,–,inactive,inactive,–,–,–
C=CC(=O)[O-].C=CC(=O)[O-].[Zn+2],inactive,–,inactive,inactive,inactive,inactive,inactive,inactive,–,inactive,inactive,inactive,inactive,inactive,–,inactive,inactive,inactive,–,–
CC1(C)S[C@@H]2[C@H](NC(=O)C(c3ccccc3)S(=O)(=O)O)C(=O)N2[C@H]1C(=O)O (stereo not given in full),inactive,–,inactive,inactive,–,inactive,inactive,inactive,–,inactive,inactive,inactive,inactive,inactive,–,inactive,inactive,inactive,–,–
Cc1cccc(O)c1N,inactive,–,inactive,inactive,inactive,inactive,–,–,–,inactive,inactive,–,–,inactive,–,inactive,inactive,inactive,–,–
CCCC(=O)C(=O)O,inactive,–,inactive,inactive,inactive,inactive,inactive,inactive,–,inactive,inactive,inactive,inactive,inactive,–,inactive,inactive,inactive,–,–
Oc1cc2c(cc1O)[C@H]1c3ccc(O)c(O)c3OC[C@@]1(O)C2,inactive,–,inactive,inactive,inactive,inactive,22 µM (active),–,–,inactive,inactive,43.8 µM (active),31 µM (active),–,–,inactive,inactive,–,–,–
CO[C@]1(NC(=O)CSC(F)F)C(=O)N2C(C(=O)O)=C(CSc3nnnn3CCO)CO[C@H]21,inactive,–,inactive,inactive,inactive,inactive,inactive,inactive,–,inactive,inactive,inactive,inactive,inactive,–,inactive,inactive,inactive,–,–
OCCOCC#CCOCCO,inactive,–,inactive,inactive,–,inactive,inactive,inactive,–,–,inactive,inactive,inactive,inactive,–,inactive,inactive,–,–,–
CC(C)c1nc(CN(C)C(=O)N[C@H](C(=O)N[C@@H](Cc2ccccc2)C[C@H](O)[C@H](Cc2ccccc2)NC(=O)OCc2cncs2)C(C)C)cs1,inactive,–,inactive,inactive,inactive,inactive,inactive,inactive,–,inactive,inactive,inactive and 23.7 µM (active),23.7 µM (active),inactive,–,inactive,inactive,–,–,–
Cc1c(C)c2c(c(C)c1OC(=O)CCC(=O)OCCO)CC[C@@](C)(CCC[C@H](C)CCC[C@H](C)CCCC(C)C)O2,inactive,–,inactive,inactive,inactive,inactive,10.6 µM (active),–,–,–,21.3 µM (active),11.9 µM (active),11.9 µM (active),inactive,–,–,inactive,19 µM (active),–,–
c1ccc2sc(SN(C3CCCCC3)C3CCCCC3)nc2c1,inactive,–,inactive,inactive,–,inactive,–,inactive,–,–,inactive,inactive,–,inactive,–,inactive,inactive,–,–,–
Clc1ccc(Nc2nnc(Cc3ccncc3)c3ccccc23)cc1,inactive,–,inactive,inactive,inactive,inactive,–,–,–,inactive,inactive,29.8 µM (active),26.6 µM (active),inactive,–,–,inactive,–,–,–
CCOC(=O)c1ccccc1C(=C1C=C(Br)C(=O)C(Br)=C1)c1cc(Br)c(O)c(Br)c1,inactive,–,inactive,inactive,inactive,inactive,inactive,–,–,–,–,inactive,–,inactive,–,inactive,inactive,4.61 µM (active),–,–
